Experimental data reported in PubChem BioAssay (NCATS).
Records with an inconclusive call do not appear. The source made the active and inactive calls. Calls come from the whole dose curve; as a rule, active = well fitted curve in the direction sought with a large enough effect; inconclusive = small, poorly fitted or top-dose-only effect, or another doubt; inactive = no such curve, though single readings can be large; an effect the other way counts as inactive or inconclusive.

Columns and labels:
[1] = test system: CRL-7250; experiment: Cytotoxic Profiling of Annotated Libraries Using Quantitative High-Throughput Screening (AID 1296008); conditions: Five cell lines viability, CellTiter-Glo ATP luminescence, 48-72 h; max response: active compounds read low; note: nearly all actives have a fitted effect of over 60% in size; for max response: % is set by controls: 0 for no effect and ±100 for the full control effect
Procedure, shortened: (§1)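 Cytotoxicity was measured as CellTiter-Glo ATP luminescence, read after 10 min at room temperature. Compound treatment of the cells lasted 48 or 72 hr at 37 degrees Celsius in a qHTS format.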

[2] = test system: HEK293; experiment: as above; conditions: Five cell lines viability, CellTiter-Glo ATP luminescence, 48-72 h; max response: active compounds read low
Procedure, shortened: as §1

[3] = test system: HaCat; experiment: as above; conditions: Five cell lines viability, CellTiter-Glo ATP luminescence, 48-72 h; max response: active compounds read low
Procedure, shortened: as §1

[4] = test system: KB-3-1; experiment: as above; conditions: Five cell lines viability, CellTiter-Glo ATP luminescence, 48-72 h; max response: active compounds read low
Procedure, shortened: as §1

[5] = test system: NIH3T3; experiment: as above; conditions: Five cell lines viability, CellTiter-Glo ATP luminescence, 48-72 h; max response: active compounds read low
Procedure, shortened: as §1

[6] = test system: HACAT; experiment: qHTS assay to identify novel small-molecules to repurpose for Merkel cell carcinoma treatment (AID 1296009); conditions: MCC and control cell lines, CellTiter-Glo viability, 72 h; at 44.8 µM (top of the series) unless noted; note: nearly all actives have a fitted effect of over 60% in size
Procedure, shortened: (§2)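 Cell viability measured by CellTiter-Glo following 72 hr compound treatment at 37 degree celsius, with NPC and MIPE libraries tested in 8- and 11-point concentration series.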

[7] = test system: HEK293T; experiment: as above; conditions: MCC and control cell lines, CellTiter-Glo viability, 72 h; series mostly up to 44.8 µM
Procedure, shortened: as §2

[8] = test system: C33A; experiment: Primary qHTS to identify gynecologic anti-cancer compounds using libraries of approved drugs and bioactive compounds (AID 1345084); conditions: Gynecologic cancer cell panel viability, ATPlite luminescence, 48 h; series mostly up to 57.5 µM; note: % is set by controls: 0 for no effect and ±100 for the full control effect; nearly all actives have a fitted effect of over 55% in size
Procedure, shortened: (§3)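 48 h compound exposure at 37 C, 5% CO2; five-point qHTS. ATPlite luminescence readout of cell ATP.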

[9] = test system: CAOV3; experiment: as above; conditions: Gynecologic cancer cell panel viability, ATPlite luminescence, 48 h; series mostly up to 57.5 µM
Procedure, shortened: as §3

[10] = test system: CASKI; experiment: as above; conditions: Gynecologic cancer cell panel viability, ATPlite luminescence, 48 h; series mostly up to 57.5 µM
Procedure, shortened: as §3

[11] = test system: Es-2; experiment: as above; conditions: Gynecologic cancer cell panel viability, ATPlite luminescence, 48 h; series mostly up to 57.5 µM
Procedure, shortened: as §3

[12] = test system: HeLa; experiment: as above; conditions: Gynecologic cancer cell panel viability, ATPlite luminescence, 48 h; series mostly up to 57.5 µM
Procedure, shortened: as §3

CCOC(=O)c1c(C)nn(-c2cccc([N+](=O)[O-])c2)c1C
inactive: max response [1] -7.75% | outcome [2] | outcome [3] | max response [4] 0.772% | max response [5] 3.21% | outcome [6] | Potency [7] | Potency [8] | Potency [9] | Potency [10] | Potency [11] | Potency [12]

CC(C)C(C#N)O[C@@H]1O[C@H](CO[C@@H]2OC[C@](O)(CO)[C@H]2O)[C@@H](O)[C@H](O)[C@H]1O (stereo partly drawn)
inactive: max response [1] 0.582% | outcome [2] | outcome [3] | max response [4] 5.78% | max response [5] 3.22% | outcome [6] | Potency [7] | Potency [8] | Potency [9] | Potency [10] | Potency [11] | Potency [12]

C[C@@]12C[C@]3(O)O[C@H](O1)[C@]1(COC(=O)c4ccccc4)[C@H]3C[C@@]12O[C@@H]1O[C@H](COC(=O)c2ccccc2)[C@@H](O)[C@H](O)[C@H]1O
inactive: max response [1] -3.18% | outcome [2] | outcome [3] | max response [4] 1.05% | max response [5] 1.22% | outcome [6] inactive [at 17.4 µM] | Potency [7] | Potency [8] | Potency [9] | Potency [10] | Potency [11] | Potency [12]

C=C1C[C@]23C[C@H]1CC[C@H]2[C@]1(C)CCC[C@@]2(CO)C(=O)O[C@H]([C@H]21)[C@@H]3O
inactive: max response [1] -1.22% | outcome [2] | outcome [3] | max response [4] 6.36% | max response [5] 2.59% | outcome [6] | Potency [7] | Potency [8] | Potency [9] | Potency [10] | Potency [11] | Potency [12]

CC(=O)O[C@@H]1[C@H]2[C@@H](OC(=O)c3ccccc3)[C@@H](C)C[C@]2(O)[C@H](OC(C)=O)[C@@]2(C)[C@@H]3CC(C)(C)C(=O)[C@]3(OC(C)=O)C[C@@]12C
inactive: outcome [1] | outcome [2] | outcome [3] | outcome [4] | max response [5] 4.53% | outcome [6] inactive [at 17.4 µM] | Potency [7] | Potency [8] | Potency [9] | Potency [10] | Potency [11] | Potency [12]

CCCCNC(=O)[C@@H]1Cc2ccccc2N1C(=O)[C@@H](N)CC
inactive: max response [1] -0.785% | outcome [2] | outcome [3] | max response [4] 6.18% | max response [5] 3.92% | outcome [6] | Potency [7] | Potency [8] | Potency [9] | Potency [10] | Potency [11] | Potency [12]

COC(=O)C[C@@H]1C(C(=O)O)=CO[C@@H](O[C@@H]2O[C@H](CO)[C@@H](O)[C@H](O)[C@H]2O)/C1=C\COC(=O)/C=C\c1ccccc1
inactive: max response [1] -11.7% | outcome [2] | outcome [3] | max response [4] -0.0915% | max response [5] -14.1% | outcome [6] inactive [at 17.4 µM] | Potency [7] | Potency [8] | Potency [9] | Potency [10] | Potency [11] | Potency [12]

C/C=C(\C)C(=O)OC[C@H]1O[C@H](O[C@H]2O[C@H](CO)[C@@H](OC(=O)/C(C)=C/C)[C@H](O)[C@H]2O[C@@H]2O[C@H](CO)[C@@H](O)[C@H](O)[C@H]2O)[C@H](O[C@@H]2O[C@H](CO)[C@@H](O)[C@H](O)[C@H]2O)[C@@H](O)[C@@H]1O
inactive: max response [1] -3.07% | outcome [2] | outcome [3] | max response [4] 8.89% | max response [5] 2.61% | outcome [6] inactive [at 9.27 µM] | outcome [7] inactive [at 9.27 µM] | activity change, negative = cytotoxicity [8] 3.37% [at 11.6 µM] | activity change, negative = cytotoxicity [9] 17% [at 11.6 µM] | activity change, negative = cytotoxicity [10] 6.41% [at 11.6 µM] | activity change, negative = cytotoxicity [11] 10.5% [at 11.6 µM] | activity change, negative = cytotoxicity [12] 13.4% [at 11.6 µM]

C[C@@H]1O[C@@H](OC[C@H]2O[C@@H](OCC3CCC4CC3C4(C)C)[C@H](O)[C@@H](O)[C@@H]2O)[C@H](O)[C@H](O)[C@H]1O (stereo partly drawn)
inactive: max response [1] -0.807% | outcome [2] | outcome [3] | max response [4] 6.44% | max response [5] -1.43% | outcome [6] inactive [at 17.4 µM] | Potency [7] | Potency [8] | Potency [9] | Potency [10] | Potency [11] | Potency [12]

CO[C@H]1C=C2C(CC[C@H](O[C@@H]3O[C@H](CO)[C@@H](O)[C@@H](O)[C@H]3O)C2(C)C)[C@]2(C)CC[C@]3(C)C([C@H](C)C(O)C(C=C(C)C)O[C@@H]4O[C@H](CO)[C@@H](O)[C@@H](O)[C@H]4O)CC[C@@]3(C)C12 (stereo partly drawn)
inactive: max response [1] -4.36% | outcome [2] | outcome [3] | max response [4] 6.33% | max response [5] 3.68% | outcome [6] inactive [at 9.27 µM] | outcome [7] inactive [at 9.27 µM] | activity change, negative = cytotoxicity [8] -3.11% [at 11.6 µM] | activity change, negative = cytotoxicity [9] 7.91% [at 11.6 µM] | activity change, negative = cytotoxicity [10] -4.92% [at 11.6 µM] | activity change, negative = cytotoxicity [11] 2.74% [at 11.6 µM] | activity change, negative = cytotoxicity [12] 0.609% [at 11.6 µM]

C=C1CC/C=C(/CO)C(=O)C[C@@H]2[C@@H]1CC2(C)C
inactive: outcome [1] | outcome [2] | outcome [3] | max response [4] 2.82% | max response [5] 0.52% | outcome [6] | Potency [7] | Potency [8] | Potency [9] | Potency [10] | Potency [11] | Potency [12]

C=CC(C)(O)CC/C=C(\C)C(=O)OC1CC2(C(=O)O)CCC3(C)C(=CCC4C5(C)CCC(OC6OC(COC7OCC(O)C(O)C7O)C(O)C(OC7OCC(O)C(O)C7O)C6OC6OC(CO)C(O)C(O)C6OC6OCC(O)C(O)C6O)C(C)(C)C5CCC43C)C2CC1(C)C (stereo not drawn)
inactive: max response [1] 0.69% | outcome [2] | outcome [3] | outcome [4] | max response [5] 1.8% | outcome [6] inactive [at 9.27 µM] | outcome [7] inactive [at 9.27 µM] | activity change, negative = cytotoxicity [8] 0.0336% [at 6.55 µM] | activity change, negative = cytotoxicity [9] 2.82% [at 6.55 µM] | activity change, negative = cytotoxicity [10] 0.559% [at 6.55 µM] | activity change, negative = cytotoxicity [11] 6.29% [at 6.55 µM] | activity change, negative = cytotoxicity [12] 13.4% [at 6.55 µM]

CC(C)=CCC/C(C)=C/CC/C(C)=C/CC[C@]1(C)CCc2cc(O)cc(C)c2O1
inactive: max response [1] 3.81% | outcome [2] | outcome [3] | max response [4] 1.67% | max response [5] 1.13% | outcome [6] inactive [at 17.4 µM] | Potency [7] | Potency [8] | Potency [9] | Potency [10] | Potency [11] | Potency [12]

O=C(O)Cc1nn(Cc2nc3cc(C(F)(F)F)ccc3s2)c(=O)c2nccnc12
inactive: outcome [1] | outcome [2] | outcome [3] | max response [4] 9.35% | max response [5] 3.31% | outcome [6] | Potency [7] | Potency [8] | Potency [9] | Potency [10] | Potency [11] | Potency [12]
